Only some compounds are listed: those with a hit (about 8.8% of all), similar ones and a draw of the others.
HPGD block: blocks human HPGD enzyme activity | AID 894 | hit rate 4.3% among 150,000 | purified HPGD, NADH fluorescence kinetic, PGE2 substrate | Potency, µM, without a hit: at the top dose activity change, negative = inhibition, usual class: inhibitors | P15428; further: on the % scale 0 is the no-effect control and ±100 the full control effect
Target sequence (P15428 whole entry, looked up): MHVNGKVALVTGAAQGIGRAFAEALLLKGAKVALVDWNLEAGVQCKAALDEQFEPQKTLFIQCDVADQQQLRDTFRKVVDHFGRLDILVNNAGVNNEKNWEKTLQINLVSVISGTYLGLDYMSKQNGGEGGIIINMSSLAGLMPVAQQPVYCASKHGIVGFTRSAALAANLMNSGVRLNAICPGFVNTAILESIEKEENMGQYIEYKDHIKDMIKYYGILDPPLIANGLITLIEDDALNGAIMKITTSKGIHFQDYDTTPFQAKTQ
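NADH formation kinetics: reaction with 30 uM PGE2 and 1 mM NAD+ (final), 20 nM enzyme, Tris-HCl pH 8 with Tween 20, after 15 min compound preincubation at room temperature. Fluorescence change, last versus first of five reads.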
HttQ103 aggreg: mutant huntingtin aggregation inhibition; PC12 HttQ103-GFP aggregates, Acumen cytometry, 40 h; Potency, µM (top dose mostly 46.1 µM), for the others: top-dose activity change, negative = inhibition, hits mostly inhibitors; hit rate 1.1% among 220,000; active means well fitted curve in the direction sought with a large enough effect; inconclusive means small, poorly fitted or top-dose-only effect, or another doubt; inactive means no such curve, though single readings can be large; an effect the other way counts as inactive or inconclusive; further: on the % scale 0 is the no-effect control and ±100 the full control effect; nearly all actives have a fitted effect of over 60% in size
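Using laser scanning cytometry, GFP-positive aggregates were counted after lysis of PC12 cells induced with 100 nM tebufenozide to express HTT exon 1 Q103–GFP. Compounds were tested in titration.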
ALDH1A1 inh: blocks purified human ALDH1A1 activity; P00352; hit rate 7.3% among 220,000; AID 1030; Purified ALDH1A1, NADH fluorescence, propionaldehyde substrate; Potency, µM (series often up to 75.3 µM), for inactives: at the top dose activity, negative = inhibition, most hits filed as inhibitors;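 further: plate controls were no enzyme wells and a reference inhibitor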
Target sequence (P00352 whole entry, looked up): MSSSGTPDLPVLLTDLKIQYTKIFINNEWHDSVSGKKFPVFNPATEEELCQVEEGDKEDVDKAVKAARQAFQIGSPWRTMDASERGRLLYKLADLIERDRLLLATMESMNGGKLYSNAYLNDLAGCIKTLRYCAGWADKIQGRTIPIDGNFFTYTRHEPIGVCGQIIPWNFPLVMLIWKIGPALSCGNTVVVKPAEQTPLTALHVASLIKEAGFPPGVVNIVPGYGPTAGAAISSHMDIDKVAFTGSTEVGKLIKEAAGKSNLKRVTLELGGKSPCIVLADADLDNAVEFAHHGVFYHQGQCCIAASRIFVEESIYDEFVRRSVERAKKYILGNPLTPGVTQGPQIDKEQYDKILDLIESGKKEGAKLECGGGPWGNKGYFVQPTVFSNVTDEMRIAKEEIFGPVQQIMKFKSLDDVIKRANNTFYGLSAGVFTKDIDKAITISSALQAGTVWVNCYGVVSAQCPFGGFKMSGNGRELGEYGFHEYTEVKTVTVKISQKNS
HTT cytoprotect: protects HTT-Q103 PC12 cells, measured by ATP; hit rate 0.14% among 230,000; Potency, µM (highest dose often 56.4 µM), for inactives: cytoprotection (ATP increase), usual class: activators; PC12 HTT-Q103 induced, cytoprotection, ATP luminescence, 40 h; active means well fitted curve in the direction sought with a large enough effect; inconclusive means small, poorly fitted or top-dose-only effect, or another doubt; inactive means no such curve, though single readings can be large; an effect the other way counts as inactive or inconclusive; further: % of control where 0% means no effect; nearly all actives have a fitted effect of over 45% in size
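Compounds were screened for protection of PC12 cells against cell death after tebufenozide induction (100 nM final) of mutant Huntingtin exon 1 (Q103) fused to GFP.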
Lamin A splicing: LMNA splicing modulation; HeLa LMNA splicing GFP/RFP minigene ratio, 48 h; Potency, µM (doses to about 46.1 µM), without a hit: top-dose ratio change, negative = inhibition, usual class: inhibitors; hit rate 0.01% among 200,000; AID 1487; active means well fitted inhibition curve with a large enough effect in the signal ratio, with a control signal flat, not every such curve was filed as active; inconclusive means small, poorly fitted or top-dose-only effect, or effect the other way, or a change in a side signal; the % refers to the signal ratio; further: on the % scale 0 is the no-effect control and ±100 the full control effect
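Read-out is the ratio of GFP to DsRed2 object intensity, acquired by 488 nm laser-scanning cytometry on HeLa lamin A-EGFP minigene reporter cells. Compound incubation 48 hrs at 37 °C in Opti-MEM with 2% FBS; DMSO 0.5% final.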
* = called active by the depositor; ? = inconclusive; · = no result given; ! = repeats disagree; [ ] = remark or other dose. Unless noted, the call rests on the fitted dose curve; in most records, active means well fitted inhibition curve with a large enough effect (not every such curve was filed as active); inconclusive means small, poorly fitted or top-dose-only effect, or another doubt; inactive means no such curve, though single readings can be large or run the other way. Potency means the concentration at half of the fitted maximal effect.

SMILES	HPGD block	HttQ103 aggreg	ALDH1A1 inh	HTT cytoprotect	Lamin A splicing
CN1C(=O)C(=Cc2ccc(-c3cccc(Cl)c3)o2)C(=O)N(C)C1=O	7.9µM*	-17%	?	·	-8%
CN1C[C@H](C(=O)N[C@]2(C)O[C@@]3(O)C4CCCN4C(=O)[C@H](Cc4ccccc4)N3C2=O)C[C@@H]2c3cccc4[nH]cc(c34)C[C@H]21 (some centres not stated)	-9%	-2%	-12%	13%[1.9 µM]	?
NC(=S)N/N=C/c1coc2ccccc2c1=O	-19%	?	14µM*	?	-5%
O=C(c1ccccc1)N1CCC2(CC1)OCCO2	·	4%[9.22 µM]	2%	8%[10 µM]	·
O=c1[nH]c(=O)n(CC2CCCO2)c(O)c1/C=C1\C=Nc2ccccc21 (configuration not stated)	-24%	32%[9.22 µM]	14µM*	18%[10 µM]	-14%
COc1cccc(CN2CCCCC2c2cccnc2)c1 (configuration not stated)	-16%	-21%	32µM*	-9%	?
Cc1cccc(N=Cc2c(O)n(-c3ccccc3C)c(=O)[nH]c2=O)c1	?	17%	25µM*	-2%[10 µM]	0%
CCN1C(=O)C(=Cc2cc(C)n(C3CC3)c2C)C(=O)N(CC)C1=S	-19%	?	10µM*	-8%[10 µM]	-8%
C[C@@H]1[C@H]2C=C[C@@H]1[C@@H](c1c3ccc(=O)c(O)c-3oc3c(O)c(O)ccc13)[C@@H]2C(=O)O	·	·	·	-5%[10 µM]	·
C[C@@H]1Cc2cc3c(cc2C(c2ccc(N)cc2)=NN1)OCO3	·	·	·	15%[1.9 µM]	·
OCC(O)CS (configuration not stated)	·	8%	·	-7%	?
c1cncc(CNc2cc(-c3ccc4c(c3)OCO4)ncn2)c1	?	·	?	-16%	10%
COc1c2ccoc2cc2oc(=O)ccc12	-1%	·	20µM*	0%[1.9 µM]	·
CCOC(=O)CSCCOc1ccc(C=C2C(=O)NC(=O)NC2=O)cc1OC	·	11%	13µM*	-30%	?
Cc1ccccc1-n1c(O)c(/C=C2/C(c3ccccc3)=Nc3ccccc32)c(=O)[nH]c1=O	28µM*	-5%	?	-38%[1.9 µM]	?
CN1CCN(c2ccc(NC(=O)C(C)(C)C)cc2)CC1	-6%	-5%	8%	-15%	-2%
COc1cccc(-c2nc(CS(=O)CC(=O)N3CCC4(CC3)OCCO4)c(C)o2)c1 (configuration not stated)	-13%	8%	35µM*	-10%	-3%
COC(=O)c1ccccc1N	-17%	·	?	-2%	·
COc1ccc(NC(=O)c2cc([N+](=O)[O-])ccc2N2CCNCC2)cc1	·	·	8.9µM*	·	-3%[46 µM]
CCN(CC)C(=O)c1ccc(NC(=O)COc2ccc([N+](=O)[O-])cc2Cl)cc1	0.5µM*	-8%	-14%	23%[10 µM]	?
CCn1c(N)c(C(=O)NC)sc1=S	3.5µM*	-21%	2.8µM*	3%	3%
CC(=O)OC1C[C@@]2(C)C(c3ccoc3)C[C@H]3O[C@@]32[C@@]2(C)C(=O)C(O)=C3C(C)(C)C(=O)C=C[C@]3(C)C12 (some centres not stated)	-4%	·	-3%	-337%	·
CN1C(=O)CCS(=O)(=O)[C@H]1c1ccc(Cl)cc1	0%	·	4%	4%	·
Cc1cc2c(C(C)C)c(O)c(O)c(C=O)c2c(O)c1-c1c(C)cc2c(C(C)C)c(O)c(O)c(C=O)c2c1O	8.9µM*!	?	-8%	12%[1.9 µM]	?
O=C(O)CNC(=O)c1ccccc1I	·	-3%	·	-14%	?
SMILES	HPGD block	HttQ103 aggreg	ALDH1A1 inh	HTT cytoprotect	Lamin A splicing
C[C@H]1C[C@@H](C)C(=O)[C@@H]([C@H](O)CC2CC(=O)NC(=O)C2)C1	-9%	0.35µM*	-10%	-48%[10 µM]	?
C=CCc1cc(C=C2C(=O)N(C)C(=O)N(C)C2=O)cc(OCC)c1OCc1ccccc1	14µM*	0%	25µM*	·	0%
Cc1cccc(NC(=O)c2cccc(NS(=O)(=O)c3ccc(Cl)cc3)c2)c1	13µM*	-1%	?	4%	?
CC(=O)c1cn(Cc2ccc(C#N)cc2)c2ccccc12	·	2%[9.22 µM]	0%	30%[10 µM]	21%[46 µM]
COP(=S)(OC)Oc1ccc(Sc2ccc(OP(=S)(OC)OC)cc2)cc1	·	13%	·	-4%	·
CN1CCCC2(CCN(C(=O)c3ccco3)CC2)C1	-2%	·	0%	-56%	·
Cn1c(=O)c2[nH]cnc2n(C)c1=O.[CH2-][C@H](Cc1cccc2cc(C(=O)O)c(=O)oc12)OC.[Hg].[OH-]	4µM*	·	3.2µM*	3%[10 µM]	·
NCCSC(c1ccccc1)c1ccccc1	-8%	·	-12%[13.5 µM]	15%[10 µM]	·
CCCBr	-3%	·	5%	-7%	·
Cc1cccc(C(=O)Nc2ccc(Cl)cc2C(=O)c2ccccc2)c1	-15%	2%	-7%	-5%	0%
CN1C(=O)NC(c2cccc(O)c2)C(C(=O)c2cccs2)C1(O)C(F)(F)F (configuration not stated)	-7%	-15%	0.79µM*	-31%	0%
CC(=O)[C@@]1(O)CC[C@H]2C3CCC4=CC(=O)CC[C@]4(C)C3CC[C@@]21C (some centres not stated)	-13%	·	3%	·	?
N[C@@H]1CCc2cc(O)c(O)cc2C1	·	·	·	9%[1.9 µM]	·
CCOC(=O)CC(SP(=O)(OC)OC)C(=O)OCC (configuration not stated)	-21%	·	11µM*	-68%	·
C[C@@H](C(=O)O)c1ccc(C(=O)c2cccs2)cc1	-18%	29%[20.6 µM]	-1%[20.9 µM]	0%[40.3 µM]	?
Cc1noc(C(=O)Nc2sc3c(c2C#N)CCC3)c1Cl	25µM*	?	13µM*	-143%	?
C[C@@H](Cc1ccc(Cl)cc1Cl)NO	-3%	·	11%[13.5 µM]	4%[10 µM]	·
O=C(Cl)OCc1ccccc1	-7%	·	?	-1%	·
CCOC(=O)CN1C(=O)C2(C(C#N)=C(N)Oc3ccccc32)C(C(=O)OC)=C1C (configuration not stated)	-3%	-4%	7.9µM*	-10%	4%
N#CCBr	-9%	·	-9%	-3%	·
O=C(O)CCCC[C@H]1SC[C@H]2NC(=O)N[C@@H]21	-16%	·	-7%[20.9 µM]	-75%[17.1 µM]	?
N[C@H](Cc1ccccc1)c1nn[nH]n1	0%	·	-9%[13.5 µM]	-2%[10 µM]	·
Cc1ccc(NC(=O)OC(C)CNC(=O)Oc2cccc(C)c2)cc1 (configuration not stated)	·	5%	20µM*	-82%	14%[46 µM]
O=Cc1c(C(=O)O)n(Cc2ccc(Cl)cc2)c2ccccc12	-17%	18%	13µM*	-3%[10 µM]	?
CC(=O)CCc1ccccc1	-11%	·	25µM*	8%	·
O=C(O)/C=C\c1ccc[c]([Sb])c1	-4%	·	8%[13.5 µM]	·	·
O=C(Cc1ccccc1)N1CCN(Cc2c[nH]c3ccccc23)CC1	-9%	13µM*	25µM*	-73%[10 µM]	?
COc1ccccc1C1=NCc2nnc(C)n2-c2ccc(Cl)cc21	28µM*	12%	13%	-7%[0.074 µM]	-11%
Cc1cc(C(=O)N2CCC3(CC2)OCCO3)cs1	?	0%	-13%	-7%[0.074 µM]	-6%
